These results are taken from PubChem BioAssay (Tox21).

Molecules are shown by their SMILES. Records with an inconclusive call do not appear. A call without a number means that no potency is given here. Some compounds were tested as several samples or in several runs, with calls that do not always agree. Calls of active or inactive are those of the source. The call rests on the fitted dose curve.
Potency means the concentration at half of the fitted maximal effect.

Sequence of Muscarinic acetylcholine receptor M1 (Homo sapiens) (P11229 whole entry, looked up): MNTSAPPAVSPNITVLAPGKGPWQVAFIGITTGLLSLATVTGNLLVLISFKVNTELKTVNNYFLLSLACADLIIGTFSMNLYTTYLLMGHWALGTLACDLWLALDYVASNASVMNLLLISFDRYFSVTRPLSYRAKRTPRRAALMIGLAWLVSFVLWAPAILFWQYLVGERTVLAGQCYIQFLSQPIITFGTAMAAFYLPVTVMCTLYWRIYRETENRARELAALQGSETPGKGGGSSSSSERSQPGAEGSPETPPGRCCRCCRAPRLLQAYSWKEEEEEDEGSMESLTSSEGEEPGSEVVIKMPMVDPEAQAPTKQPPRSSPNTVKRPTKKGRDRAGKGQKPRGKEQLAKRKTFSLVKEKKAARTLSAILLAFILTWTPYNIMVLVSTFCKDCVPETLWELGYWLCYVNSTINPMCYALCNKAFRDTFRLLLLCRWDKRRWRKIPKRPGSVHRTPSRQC

This assay addresses Muscarinic acetylcholine receptor M1 (Homo sapiens) (UniProt P11229). In words: Cholinergic receptor muscarinic 1 (CHRM1) small molecule antagonists, cell-based qHTS assay (AID 1963588). Further: nearly all actives have a fitted effect of over 40% in size. Particulars: CHRM1-CHO antagonist mode, calcium flux fluorescence; series mostly up to 61.5 µM. From the text:
National Center for Advancing Translational Sciences [NCATS]
Division of Preclinical Innovation [DPI]
U.S. Environmental Protection Agency [EPA]
National Institutes of Environmental Health Sciences [NIEHS]
National Toxicology Program [NTP]
U.S. Food and Drug Administration [FDA]
The CHRM1 is a muscarinic receptor. This receptor plays a crucial role in learning and memory processes and has long been identified as a promising therapeutic target for the improvement of cognitive decline in Alzheimer's disease (AD). The CHRM1-CHO cell line stably expressing human muscarinic acetylcholine receptor M1 (CHRM1) can be used for screening agonists and antagonists of interactions between CHRM1 and its ligands. The CHRM1-CHO Calcium Flux Assay is a homogeneous fluorescence-based assay for detecting the intracellular calcium level using FDSS kinetic plate reader system.
Tox21 Assay Protocol Summary:
CHRM1-CHO cells were dispensed at 1000 cells/3uL/well in 1536-well black-clear bottom plates using a Multidrop Dispenser. After the assay plates were incubated at a 37 C/5% CO2 incubator for 18 h, 3 uL of Dye Loading Buffer was transferred to the assay plate by a Flying Reagent Dispenser. The assay plates were incubated at 37 C for 1h. For antagonist mode, 23 nL of compounds dissolved in DMSO, positive controls or DMSO only was transferred to the assay plate by a pin tool. After 5 min incubation at room temperature, 1.5 uL of acetylcholine at 50nM was added to each well. The fluorescence intensity in the plates was measured using FDSS 7000EX kinetic plate reader for 3 min at 1 sec intervals. Each test compound was measured at 15 concentrations in three independent runs.
On the technique in general: In qHTS, concentration-response curves come from the screen itself.
For `Cc1ccc(CCl)cc1`, the Potency result is “inactive”. On to `N#CCCCCC#N`, for which the Potency result is “inactive”. With `CCCCSP(=O)(SCCCC)SCCCC` the entry was “inactive”; with `CCCCOCC1CO1` (stereo not given), “inactive”; with `CN(C)C(=S)SSC(=S)N(C)C`, “inactive”. The entry for `ClC(Cl)(Cl)Br` is “inactive”; for `O=c1oc2ccccc2c(O)c1C(CC(O)c1ccc(-c2ccc(Br)cc2)cc1)c1ccccc1` (stereo not given) it is 25.1 µM (active). The entry for `CC(Oc1ccc(Cl)cc1Cl)C(=O)O` (stereo not given) is “inactive”; for `NN=C(N)N` it is “inactive”; for `CCOP(=S)(OCC)Oc1cnc2ccccc2n1` it is “inactive”. As for `Cn1cc[n+](C)c1` (tested in a mixture with another compound), the Potency result was “inactive”.

`CCCCC#N`: the Potency result is “inactive”.

Regarding `OCC(Br)CBr` (stereo not given), the Potency entry is “inactive”. `ClC1=C(Cl)[C@]2(Cl)[C@@H]3[C@@H](Cl)[C@@H](Cl)C[C@@H]3[C@@]1(Cl)C2(Cl)Cl`: the Potency result is “inactive”.

`CN1CCC(N(Cc2ccccc2)c2ccccc2)CC1`: the Potency was 0.365 µM (active). The entry for `C=CC(=O)OC(C)(C)C` is “inactive”; for `C=CC=O` it is “inactive”; for `NCCc1ccc(O)cc1` it is “inactive”. As to `CCCN(CCC)c1c([N+](=O)[O-])cc(C(C)C)cc1[N+](=O)[O-]`, the Potency result was “inactive”. On to `CCCCc1c(C)nc(NCC)[nH]c1=O`, for which the Potency result is “inactive”. As for `O=Cc1cccc(Oc2ccccc2)c1`, the Potency entry was “inactive”. The figure for `CCCCCCCCCCCCCCn1cc[n+](C)c1` is 1.88 µM (active) and inactive; for `Nc1ccncc1` it is “inactive”; for `COP(=S)(OC)SCN1C(=O)c2ccccc2C1=O` it is “inactive”.

As for `BrCc1ccc(Br)cc1`, the Potency result is “inactive”. With `C[C@H]1O[C@H](OC2[C@@H](O)[C@@H](O)C(O)[C@H](O)[C@H]2O)[C@@H](N)C[C@@H]1N=C(N)C(=O)O` (stereo not given in full) the entry was “inactive”; with `Cc1ccc(N)c(C)c1`, “inactive”.

For `CCC(C)c1cc([N+](=O)[O-])cc([N+](=O)[O-])c1O` (stereo not given), the Potency result is “inactive”.

With `O=C1C(Cl)=C(Cl)C(=O)C(Cl)=C1Cl`, the Potency entry was “inactive”. On to `Clc1ccc(Cl)cc1`, for which the Potency entry is “inactive”.

On to `BrCCBr`, for which the Potency entry was “inactive”.

For the compound `N#Cc1cc(Br)c(O)c(Br)c1`, the Potency result was “inactive”. With `COC(=O)NS(=O)(=O)c1ccc(N)cc1` the entry was “inactive”; with `CC[N+](CC)(CC)CC`, “inactive”. With `CNC(=O)Oc1ccccc1C1OCCO1` the entry was “inactive”; with `O=Cc1ccccc1`, “inactive”; with `c1ccc2sc(SNC3CCCCC3)nc2c1`, “inactive”. The entry for `Cc1ccc(OP(=O)(Oc2ccc(C)cc2)Oc2ccc(C)cc2)cc1` is “inactive”; for `CN1C(=O)NC(=O)C(C)(C2=CCCCC2)C1=O` (stereo not given) it is “inactive”.

On to `Cl`, for which the Potency entry is “inactive”.
